We go through 40 molecules from PubChem BioAssay (Tox21).

Results filed as inconclusive are left out. A number with no mark means an inactive call. Active and inactive are the calls of the source. The call rests on the fitted dose curve; in most records, active means well fitted activation curve with a large enough effect in the repeat runs; inconclusive means weak or mixed curves; inactive means no such curve, though single readings can be large or run the other way.
On the % scale 0 is the no-effect control and ±100 the full control effect; potency means the concentration at half of the fitted maximal effect.

Sequence of Nuclear receptor subfamily 1 group I member 2 (Homo sapiens) (O75469 whole entry, looked up): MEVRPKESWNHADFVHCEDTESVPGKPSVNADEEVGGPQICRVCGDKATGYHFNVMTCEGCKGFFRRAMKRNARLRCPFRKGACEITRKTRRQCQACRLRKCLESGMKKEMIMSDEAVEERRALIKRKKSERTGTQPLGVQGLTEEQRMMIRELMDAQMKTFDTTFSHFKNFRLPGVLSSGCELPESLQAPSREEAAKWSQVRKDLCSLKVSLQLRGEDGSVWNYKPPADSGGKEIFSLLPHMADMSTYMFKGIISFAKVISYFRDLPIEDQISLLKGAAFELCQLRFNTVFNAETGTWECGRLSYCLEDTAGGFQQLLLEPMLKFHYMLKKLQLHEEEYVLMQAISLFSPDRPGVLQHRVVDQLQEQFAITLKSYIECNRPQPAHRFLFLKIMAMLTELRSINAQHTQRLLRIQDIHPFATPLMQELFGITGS

The target in the test is Nuclear receptor subfamily 1 group I member 2 (Homo sapiens) (UniProt O75469). In words: Human pregnane X receptor (PXR) small molecule agonists, qHTS assay (AID 1346982). Further: nearly all actives have a fitted effect of over 35% in size. The settings on record: PXR-Luc HepG2, CYP3A4 luciferase reporter, 24 h; series mostly up to 92.4 µM; activation: at the top concentration. An excerpt:
National Center for Advancing Translational Sciences [NCATS]
NIH Chemical Genomics Center [NCGC]
U.S. Environmental Protection Agency [EPA]
National Institutes of Environmental Health Sciences [NIEHS]
National Toxicology Program [NTP]
The human pregnane X receptor (hPXR) regulates the expression of several drug metabolizing enzymes and induction of these proteins is a major mechanism for developing drug resistance in cancer. One such key enzyme catalyzing the drug metabolism is cytochrome P450 3A4 (CYP3A4). Changes in CYP3A4 expression affect drug metabolism, thereby reducing the therapeutic efficacy and altering toxicological response to a drug and which finally causes adverse drug interaction. To screen Tox21 libraries for compounds that activate hPXR-mediated CYP3A4 gene expression, PXR-Luc HepG2 cells were used.
PXR-Luc HepG2 cells were dispensed at 2,000 per well in 5uL of assay medium containing 5% charcoal-stripped FBS into white solid bottom 1536-well plates (Corning Life Sciences, Corning, NY) using a Multidrop Combi (Thermo Scientific, Waltham, MA) dispenser. The assay plates were incubated at 37 C and 5% CO2 for 5hr, and then 23nL of compounds dissolved in DMSO and positive control were transferred using a Pintool station (Wako, San Diego, CA). The assay plates were incubated at 37C and 5% CO2 for 24hr. For luciferase read, 4uL of ONE-Glo reagent (Promega Corporation, Madison, WI) was added to each well of the assay plates using Flying Reagent Dispenser (FRD, Aurora Discovery, San Diego, CA) and incubated the assay plates at room temperature for 30min. The luminescence signal was quantified using a ViewLux plate reader (Perkin Elmer, Shelton, CT).
On the technique in general: In qHTS, concentration-response curves come from the screen itself.
For the molecule `[Cl][Dy]([Cl])[Cl]`, the “activation” value is 12%.
Regarding `Cc1ccc(C2OC[C@@H]3OC(c4ccc(C)cc4)O[C@H]([C@H](O)CO)[C@@H]3O2)cc1` (stereo not given in full), the “activation” value was 2.53%.
Same read-out and setting: for `NC(=O)c1ccccc1Cl` the value was -12.7%; for `Clc1ccc2c(Cl)ccnc2c1`, 1.54%; for `CCCCCCCCCCCCS(=O)(=O)Cl`, 2.36% [at 19 µM].
Regarding `C/C(=N\[Si](C)(C)C)O[Si](C)(C)C`, the “activation” value is 9.31%.
Turning to `Oc1ccc(Cl)cc1C1CCCC1`, the Potency was 68.6 µM (active).
On to `[Cl][Eu]([Cl])[Cl]`, for which the “activation” value is 2.98%.
Consider `Oc1ccc2c(c1)CCC2`, for which the “activation” value is 2.75%.
Still for that read-out and setting: next, `O=C1OCc2ccccc21`: 8.3%.
On to `CSc1nnc(C(C)(C)C)c(=O)[nH]1`, for which the “activation” value is 3.29%.
Consider `CC(=O)Nc1ccc(N=Nc2cc(C)ccc2O)cc1`, for which the Potency was 9.69 µM (active).
Consider `CCCCCCCCCCCCCCCCC(C(=O)O)C(O)(CC(=O)O)C(=O)O` (stereo not given), for which the “activation” value is -12.1% [at 42.5 µM].
`O=c1[nH]cccc1O`: the “activation” value was -0.507%.
As to `CCCCNc1ccc(NCCCC)c2c1C(=O)c1ccccc1C2=O`, the activation was 2.95% [at 19 µM].
Take `O=C1OC2(c3ccccc31)c1ccc(O)c(Br)c1Oc1c2ccc(O)c1Br`: the “activation” value is 8.85%.
Take `C/C=C/C(=O)OCC(C)C`: the “activation” value is 6.18%.
For `CC(C)(C)c1ccc(OC2CCCCC2O)cc1` (stereo not given), the Potency was 27.3 µM (active).
For `CCC(=O)OC/C=C(\C)CCC=C(C)C`, the “activation” value was 5.7%.
As to `C/C=C/C(=O)C1=C(C)C=CCC1(C)C`, the “activation” value is 3.98%.
As to `CC1=C(/C=C/C(C)=C/C=C/C(C)=C\C(=O)O)C(C)(C)CCC1`, the Potency was 34.5 µM (active).
With `Oc1cccc2c(O)cccc12`, the Potency was 54.5 µM (active).
`CCOC=C(C(=O)OCC)C(=O)OCC`: the “activation” value is 2.52%.
Still for that read-out and setting: for `CCC1(C)C(=O)N(Cl)C(=O)N1Cl` (stereo not given) the value was 1.39%; for `O=C(Nc1ccc([N+](=O)[O-])cc1)Nc1ccc([N+](=O)[O-])cc1` (tested in a mixture with another compound), 1.91% [at 42.5 µM].
In the case of `CC(C)(c1ccc(Oc2ccc(N)cc2)cc1)c1ccc(Oc2ccc(N)cc2)cc1`, the Potency was 61.1 µM (active).
With `CC(=O)CC(N)=O`, the “activation” value is -2.78%.
Still for that read-out and setting: for `N#CCCOCCC#N` the value was -6.59%; for `Nc1cc([N+](=O)[O-])ccc1Cl`, 11.9%.
Consider `c1ccc2c(c1)-c1ccc3ccc4cccc5cc-2c1c3c45`, for which the “activation” value was 23.8% [at 42.5 µM].
In the case of `O=S(=O)(c1ccc(OCc2ccccc2)cc1)c1ccccc1O`, the Potency is 61.1 µM (active).
`C/C(=C\c1ccc(C(=O)O)cc1)c1ccc2c(c1)C(C)(C)CCC2(C)C`: the “activation” value was 5.13% [at 42.5 µM].
The same measure, in the same setting: for `c1ccc2occc2c1` the value was -11.5%.
For the molecule `CCCCCCCCCCCCN1CCCC1=O`, the Potency was 27.3 µM (active).
On the same count and under the same terms, next, `O=C1OC(O)C(C(Cl)Cl)=C1Cl` (stereo not given): 22.4 µM (active).
In the case of `C=C[Si](C)(C)Cl`, the activation is 4.97% [at 8.39 µM].
The same measure, in the same setting: for `Nc1cc([N+](=O)[O-])cc(Cl)c1O` the value was 5.24%.
For `N#Cc1nc(Cl)c(Cl)c(Cl)c1Cl`, the Potency was 9.69 µM (active).
`C=C1C(CCl)(CCl)C2(Cl)C(Cl)C(Cl)C1(Cl)C2(Cl)Cl` (stereo not given): the Potency is 8.53 µM (active).
Same read-out and setting: next, `COc1cc(OC)nc(NC(=O)NS(=O)(=O)Nc2ccccc2C(=O)N(C)C)n1`: 43.3 µM (active).
